Records with an inconclusive call do not appear. Active and inactive are the calls of the source.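 How the source made its calls, unless noted: active means inhibition above 50%, about 3 SD of the validation set; inactive means the rest.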
Columns and labels:
[1] = yeast TOR pathway RPL19A-GFP modulators, primary screen, cell-based, S. cerevisiae, multiplex flow cytometry (AID 1862; in the data active means percent of DMSO control GFP below about 86%;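 further: lower values mimic rapamycin by blocking the RPL19A rise seen in DMSO cells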); conditions: S. cerevisiae RPL19A-GFP strain, flow cytometry fluorescence, 3 h; at 10 µM; stronger effect = lower value
[2] = modulators of MEP2-GFP levels in yeast, primary screen, S. cerevisiae, multiplex flow cytometry (AID 1867;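 active means GFP response, as percent of the DMSO control, above the screen-wide mean plus 3 SD, about 139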;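 further: median GFP channel fluorescence of barcode-gated MEP2-GFP cells measured by flow cytometry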); conditions: S. cerevisiae MEP2-GFP strain, 3 h, at 10 µM, stronger effect = higher value, 100% means same as DMSO wells
[3] = modulators of CIT2-GFP expression in yeast, primary screen, S. cerevisiae, GFP fusion, multiplex flow cytometry (AID 1870;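 active means percent response above a set limit, the screen-wide mean plus 3 SD, cut at about 130% in these data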;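 further: barcoded CIT2-GFP strain pooled with four other GFP strains with rapamycin as positive control; median GFP fluorescence per well over plate mean of DMSO wells so 100% = DMSO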); conditions: 3 h, at 10 µM, stronger effect = higher value
[4] = modulators of LAP4-GFP expression in yeast, primary screen, S. cerevisiae, multiplex flow cytometry (AID 1873;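 active means GFP signal, as percent of the solvent control, above the screen mean plus 3 SD, about 149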); conditions: 3 h, at 10 µM, stronger effect = higher value
[5] = modulators of AGP1-GFP expression in yeast TOR pathway, primary screen, cell-based, multiplex flow cytometry, S. cerevisiae (AID 1887;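 active means GFP signal above the screen-wide mean plus 3 SD, that is over about 124.5% of the solvent control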;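 further: AGP1-GFP fusion strain of S. cerevisiae within a five-strain barcoded multiplex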); conditions: 3 h, at 10 µM, stronger effect = higher value
[6] = inhibitors of CD8+ T cell-vesicle binding, pilot screen, LFA-1/ICAM-1 modulator project, MLPCN validation set, flow cytometry (AID 2523;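 active means response below a set limit, under 55% cells CD8-positive and vesicle-bound, and CD8 cells' 90th-percentile brightness under 279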;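 on vesicle binding response: mean PE anti-B7-1 fluorescence of CD8+ cells relative to row control; 100% = QL9-loaded vesicles with DMSO vehicle in the same plate row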); conditions: 2C mouse CD8+ T cells, at 7 µM, stronger effect = lower value; double positive events: measured here: CD8+/vesicle+ event percentage
[7] = biological target: Integrin beta-1 (Homo sapiens) + Integrin alpha-4 (Homo sapiens) (UniProt P13612+P05556); assay: inhibition of HUTS-21 binding to VLA-4, pilot screen, VLA-4 allosteric modulator project, U937 cells, HUTS-21 mAb, flow cytometry, validation set (AID 2674); conditions: HUTS-21 LIBS mAb binding, at 6.7 µM, stronger effect = higher value, binding induced by LDV ligand;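 further: antibody binding induced by the VLA-4 ligand LDV present at three times its Kd; 0% = LDV ligand with antibody and no compound and 100% = antibody without LDV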
[8] = superoxide lowering in aged yeast cells, pilot screen, validation compound set (AID 2706;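 active means superoxide response below 65% of plate, a cut near 3 SD across the whole screen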;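 further: yeast exposed to compound for one week at 30 degrees C before staining; 100% = mean of all compound wells on the same plate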); conditions: S. cerevisiae aging, superoxide DHE fluorescence; at 10 µM; stronger effect = lower value
[9] = biological target: Beta-adrenergic receptor kinase 1 (Homo sapiens) (UniProt P25098); assay: GRK2 binders displacing RNA aptamer, biochemical, validation, human GRK2, bead flow cytometry (AID 488806;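 active means aptamer binding inhibition above 30%, about 3 SD of noise from non-fluorescent compounds; inactive means inhibition at or below 30%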); conditions: bead-bound GRK2, FAM-aptamer displacement, at 10 µM, stronger effect = higher value
[10] = biological target: Beta-2 adrenergic receptor (Homo sapiens) (UniProt P07550); assay: beta2AR agonists driving receptor internalization, pilot screen, cell-based, FAP fluorogen, flow cytometry, validation set (AID 504459;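 active means percent response above 42, roughly 3 SD of non-fluorescent test compounds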;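 further: agonist-driven loss of surface beta2AR via internalization measured by FAP dye flow cytometry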); conditions: Am2.2-beta2AR cells, FAP surface receptor flow cytometry; at 10 µM; stronger effect = higher value
[11] = biological target: AP-2 complex subunit beta (Homo sapiens) (UniProt P63010); assay: inhibitors of arrestin peptide binding to AP2, pilot screen, biochemical, validation set, GST-AP2 beads, flow cytometry (AID 504541;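 active means inhibition above 54%, about 3 SD of non-fluorescent compounds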;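 further: AP2 carries R879A mutation and is captured from E. coli lysate; bead-bound FITC arrestin peptide fluorescence measuring arrestin peptide binding to AP2; 0% = DMSO wells and 100% = excess unlabeled arrestin peptide control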); conditions: FITC arrestin peptide, at 10 µM, stronger effect = higher value, AP2 beta2 appendage fragment, R879A mutant
[12] = yeast V-ATPase proton transport modulators, S. cerevisiae, pHLuorin, HTS validation (AID 504600; in the data active means response above about 15%;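 further: plate controls were DMSO for no effect and reference compound for full effect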); conditions: S. cerevisiae pHLuorin cytosolic pH, at 10 µM, stronger effect = higher value
[13] = test system: anti-desmoglein-3 scFv antibody binding to human DSG3; assay: inhibitors of anti-DSG3 scFv binding to DSG3, pilot screen, biochemical, validation compound set, bead-based, flow cytometry (AID 588368;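 active means binding below the plate cutoff, the plate median minus 3 SD, with a reading above zero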;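 further: signal is the median channel fluorescence of bead-bound GFP antibody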); conditions: Protein G beads, DSG3-Fc, scFv-GFP binding, at 10 µM, stronger effect = lower value
[14] = inhibitors of fungal efflux pumps CDR1, CDR2, MDR1, pilot screen, validation compound set, multiplex, phenotypic (AID 588506;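 active means efflux inhibition above 0.42, the validation set average plus 4 SD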;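 further: Nile Red retained in cells so higher fluorescence means more efflux inhibition; 0 = negative control wells and 1 = enniatin B 25 µM full block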); conditions: S. cerevisiae pump-expressing triplex, Nile Red efflux flow cytometry; at 10 µM; stronger effect = higher value; the pumps come from Candida albicans
[15] = biological target: ATP-binding cassette sub-family B member 6 (Homo sapiens) (UniProt Q9NP58); assay: ABCB6 transporter inhibitors, pilot screen, K562-ABCB6 cells, flow cytometry, validation set (AID 588550;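 active means inhibition above the screen-wide mean plus 3 SD, about 51%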;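 further: 0% = DMSO wells and 100% = benzethonium chloride 70 µM positive control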); conditions: K562-ABCB6 porphyrin accumulation, 1 h, at 10 µM, stronger effect = higher value
[16] = promoters of myeloid differentiation in arrested cells, primary screen, cell-based, GFP/MAC1 double positive, flow cytometry, validation set (AID 588685;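 active means differentiation response of at least 50%, scaled between solvent and reference control, from cells with both markers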;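 further: compound exposure lasts four days before antibody staining and flow analysis; 0% = DMSO wells and 100% = 5 µM fulvestrant positive control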); conditions: ER-HoxA9 marrow cells, stronger effect = higher value, normalized: vehicle 0, fulvestrant 100

Chain of Integrin beta-1 (Homo sapiens) + Integrin alpha-4 (Homo sapiens) (P05556 whole entry, looked up): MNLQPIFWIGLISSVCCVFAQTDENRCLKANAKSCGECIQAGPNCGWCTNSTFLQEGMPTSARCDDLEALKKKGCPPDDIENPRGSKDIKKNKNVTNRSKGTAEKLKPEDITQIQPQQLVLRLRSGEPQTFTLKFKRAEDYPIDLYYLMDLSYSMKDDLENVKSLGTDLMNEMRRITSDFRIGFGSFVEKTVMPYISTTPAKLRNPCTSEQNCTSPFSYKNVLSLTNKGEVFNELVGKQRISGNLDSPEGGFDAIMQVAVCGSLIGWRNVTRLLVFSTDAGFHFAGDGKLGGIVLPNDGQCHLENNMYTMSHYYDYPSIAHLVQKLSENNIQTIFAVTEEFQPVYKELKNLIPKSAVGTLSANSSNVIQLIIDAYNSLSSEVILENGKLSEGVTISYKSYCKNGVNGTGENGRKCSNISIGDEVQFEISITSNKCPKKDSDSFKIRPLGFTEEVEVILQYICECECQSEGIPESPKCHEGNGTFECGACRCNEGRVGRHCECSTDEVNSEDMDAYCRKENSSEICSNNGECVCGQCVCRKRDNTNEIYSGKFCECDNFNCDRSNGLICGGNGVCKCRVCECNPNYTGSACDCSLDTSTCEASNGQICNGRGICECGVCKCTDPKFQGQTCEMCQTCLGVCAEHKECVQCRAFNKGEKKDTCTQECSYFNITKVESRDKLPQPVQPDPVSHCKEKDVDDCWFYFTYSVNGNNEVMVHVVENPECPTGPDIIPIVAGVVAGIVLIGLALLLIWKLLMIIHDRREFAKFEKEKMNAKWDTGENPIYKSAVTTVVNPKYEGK
Chain of Integrin beta-1 (Homo sapiens) + Integrin alpha-4 (Homo sapiens) (P13612 whole entry, looked up): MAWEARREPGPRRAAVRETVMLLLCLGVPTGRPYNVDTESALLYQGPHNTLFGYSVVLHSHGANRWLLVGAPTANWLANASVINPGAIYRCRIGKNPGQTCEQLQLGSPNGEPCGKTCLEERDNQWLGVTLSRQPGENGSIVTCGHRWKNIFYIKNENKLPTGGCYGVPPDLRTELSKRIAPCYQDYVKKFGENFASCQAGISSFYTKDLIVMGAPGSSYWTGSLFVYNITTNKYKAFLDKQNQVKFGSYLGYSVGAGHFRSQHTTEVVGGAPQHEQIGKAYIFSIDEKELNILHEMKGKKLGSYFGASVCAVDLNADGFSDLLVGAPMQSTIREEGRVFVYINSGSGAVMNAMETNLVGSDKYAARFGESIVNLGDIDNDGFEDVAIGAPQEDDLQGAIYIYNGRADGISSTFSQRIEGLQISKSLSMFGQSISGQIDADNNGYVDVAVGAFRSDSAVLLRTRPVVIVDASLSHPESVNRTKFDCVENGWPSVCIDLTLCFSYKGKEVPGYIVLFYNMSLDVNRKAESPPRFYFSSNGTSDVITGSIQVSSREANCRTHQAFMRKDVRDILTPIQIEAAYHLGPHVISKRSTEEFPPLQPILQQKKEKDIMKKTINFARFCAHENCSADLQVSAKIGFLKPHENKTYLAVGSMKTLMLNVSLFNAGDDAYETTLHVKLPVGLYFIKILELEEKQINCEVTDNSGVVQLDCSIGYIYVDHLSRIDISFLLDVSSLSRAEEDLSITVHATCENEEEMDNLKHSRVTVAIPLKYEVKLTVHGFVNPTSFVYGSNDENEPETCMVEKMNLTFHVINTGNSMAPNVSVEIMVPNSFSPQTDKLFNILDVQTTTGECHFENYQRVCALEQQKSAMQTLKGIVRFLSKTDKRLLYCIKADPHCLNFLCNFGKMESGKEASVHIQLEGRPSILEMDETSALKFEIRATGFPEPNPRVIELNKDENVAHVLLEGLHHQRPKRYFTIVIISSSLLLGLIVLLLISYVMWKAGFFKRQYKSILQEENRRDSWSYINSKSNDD
Chain of ATP-binding cassette sub-family B member 6 (Homo sapiens) (Q9NP58 whole entry, looked up): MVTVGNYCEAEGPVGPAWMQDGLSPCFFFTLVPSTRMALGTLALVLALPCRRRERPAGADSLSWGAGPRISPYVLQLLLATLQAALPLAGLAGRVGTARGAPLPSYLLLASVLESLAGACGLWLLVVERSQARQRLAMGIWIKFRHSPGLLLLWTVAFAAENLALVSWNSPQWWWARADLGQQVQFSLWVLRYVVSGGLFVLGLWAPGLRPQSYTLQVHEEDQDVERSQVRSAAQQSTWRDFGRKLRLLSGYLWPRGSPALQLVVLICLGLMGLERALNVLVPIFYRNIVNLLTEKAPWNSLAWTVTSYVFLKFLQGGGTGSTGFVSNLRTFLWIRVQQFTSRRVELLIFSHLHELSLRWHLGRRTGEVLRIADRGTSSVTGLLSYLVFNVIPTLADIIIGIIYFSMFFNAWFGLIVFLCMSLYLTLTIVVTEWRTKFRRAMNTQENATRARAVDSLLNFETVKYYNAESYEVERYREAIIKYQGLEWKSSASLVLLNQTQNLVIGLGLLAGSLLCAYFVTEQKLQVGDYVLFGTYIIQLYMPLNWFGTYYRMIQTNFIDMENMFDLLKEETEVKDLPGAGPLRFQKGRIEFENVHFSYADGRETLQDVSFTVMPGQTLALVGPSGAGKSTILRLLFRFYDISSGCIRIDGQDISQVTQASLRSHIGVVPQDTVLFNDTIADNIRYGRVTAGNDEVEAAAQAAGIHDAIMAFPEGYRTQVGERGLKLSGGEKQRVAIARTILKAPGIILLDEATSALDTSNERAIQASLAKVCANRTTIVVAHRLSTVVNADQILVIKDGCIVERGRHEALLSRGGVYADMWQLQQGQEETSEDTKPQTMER
Chain of Beta-2 adrenergic receptor (Homo sapiens) (P07550 whole entry, looked up): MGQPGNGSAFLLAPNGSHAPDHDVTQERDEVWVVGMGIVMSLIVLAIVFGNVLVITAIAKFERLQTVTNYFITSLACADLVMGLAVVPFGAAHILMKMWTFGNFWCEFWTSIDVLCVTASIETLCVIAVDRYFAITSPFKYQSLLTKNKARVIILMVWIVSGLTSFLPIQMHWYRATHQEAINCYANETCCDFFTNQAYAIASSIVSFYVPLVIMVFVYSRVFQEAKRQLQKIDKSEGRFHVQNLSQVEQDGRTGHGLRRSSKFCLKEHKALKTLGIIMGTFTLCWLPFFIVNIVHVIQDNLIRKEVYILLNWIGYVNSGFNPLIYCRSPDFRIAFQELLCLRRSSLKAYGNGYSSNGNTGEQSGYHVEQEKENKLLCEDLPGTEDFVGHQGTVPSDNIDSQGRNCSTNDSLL
Chain of Beta-adrenergic receptor kinase 1 (Homo sapiens) (P25098 whole entry, looked up): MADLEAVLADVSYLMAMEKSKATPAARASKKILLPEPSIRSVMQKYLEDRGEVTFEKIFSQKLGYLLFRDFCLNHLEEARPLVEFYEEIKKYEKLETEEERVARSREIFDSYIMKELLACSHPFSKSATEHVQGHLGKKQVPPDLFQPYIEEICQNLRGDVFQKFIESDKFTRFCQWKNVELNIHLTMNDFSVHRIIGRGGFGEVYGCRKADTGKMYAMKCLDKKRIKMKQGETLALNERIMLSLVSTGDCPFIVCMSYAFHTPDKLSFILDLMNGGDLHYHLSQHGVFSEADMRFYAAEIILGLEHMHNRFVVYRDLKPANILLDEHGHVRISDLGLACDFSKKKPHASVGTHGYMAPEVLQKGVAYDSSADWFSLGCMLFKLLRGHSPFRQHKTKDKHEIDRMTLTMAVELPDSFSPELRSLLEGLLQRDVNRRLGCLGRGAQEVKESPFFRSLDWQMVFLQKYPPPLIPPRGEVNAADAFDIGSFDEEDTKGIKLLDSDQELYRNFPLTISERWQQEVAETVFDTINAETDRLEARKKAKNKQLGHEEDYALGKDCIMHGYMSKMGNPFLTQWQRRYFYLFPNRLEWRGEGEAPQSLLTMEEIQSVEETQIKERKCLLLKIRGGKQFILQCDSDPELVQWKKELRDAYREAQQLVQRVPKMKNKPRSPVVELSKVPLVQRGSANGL
Chain of AP-2 complex subunit beta (Homo sapiens) (P63010 whole entry, looked up, the tested form may be a part, one chain of several): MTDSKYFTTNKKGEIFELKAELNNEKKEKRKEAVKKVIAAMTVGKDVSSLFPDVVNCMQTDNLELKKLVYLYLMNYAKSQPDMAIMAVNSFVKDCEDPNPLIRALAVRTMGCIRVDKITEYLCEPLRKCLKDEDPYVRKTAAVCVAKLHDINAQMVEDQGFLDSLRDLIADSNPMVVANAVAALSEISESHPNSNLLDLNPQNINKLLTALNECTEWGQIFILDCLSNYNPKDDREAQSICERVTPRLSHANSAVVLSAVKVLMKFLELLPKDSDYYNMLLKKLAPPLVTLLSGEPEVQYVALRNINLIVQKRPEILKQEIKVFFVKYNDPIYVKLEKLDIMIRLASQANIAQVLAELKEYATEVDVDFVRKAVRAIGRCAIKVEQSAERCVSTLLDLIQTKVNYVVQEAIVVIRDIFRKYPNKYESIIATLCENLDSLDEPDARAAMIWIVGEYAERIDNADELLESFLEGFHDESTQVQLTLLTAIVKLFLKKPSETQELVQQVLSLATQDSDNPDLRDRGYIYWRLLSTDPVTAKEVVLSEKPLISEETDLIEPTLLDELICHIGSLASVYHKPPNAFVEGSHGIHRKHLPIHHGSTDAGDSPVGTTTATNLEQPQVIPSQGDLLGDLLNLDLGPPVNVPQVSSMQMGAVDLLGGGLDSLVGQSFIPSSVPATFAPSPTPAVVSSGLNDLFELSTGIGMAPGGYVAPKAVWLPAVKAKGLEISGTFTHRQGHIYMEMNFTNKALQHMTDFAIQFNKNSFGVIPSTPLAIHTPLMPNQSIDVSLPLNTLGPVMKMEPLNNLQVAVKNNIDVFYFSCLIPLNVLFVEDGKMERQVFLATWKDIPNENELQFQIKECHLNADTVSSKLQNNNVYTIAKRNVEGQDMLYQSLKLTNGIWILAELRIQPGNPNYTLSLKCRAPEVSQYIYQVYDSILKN

COC(=O)c1ccc(OCCCCN2CC(C)OC(C)C2)cc1 (stereo not drawn)
63.1%: double positive events [6]
inactive: percent of DMSO control GFP [1] 104% | GFP response vs DMSO [2] 99.7% | percent response of DMSO control [3] 105% | GFP response vs DMSO [4] 95.9% | GFP response, % of DMSO [5] 102% | vesicle binding response [6] 228% | inhibition [7] -3.77% | superoxide response (% of plate) [8] 106% | aptamer binding inhibition [9] 0% | response [10] 2.87% | inhibition [11] -5.73% | response [12] 2.09% | binding (% of control) [13] 98.3% | efflux inhibition (fraction of control) [14] 0.39 | inhibition [15] 5% | differentiation response [16] -11.9%

COc1ccccc1NC(=O)C12CCC(C)(C(=O)C1)C2(C)C (stereo not drawn)
63.5%: double positive events [6]
inactive: percent of DMSO control GFP [1] 99.3% | GFP response vs DMSO [2] 105% | percent response of DMSO control [3] 102% | GFP response vs DMSO [4] 124% | GFP response, % of DMSO [5] 109% | vesicle binding response [6] 173% | inhibition [7] -2.82% | superoxide response (% of plate) [8] 121% | aptamer binding inhibition [9] 5% | response [10] -14.9% | inhibition [11] 15.9% | response [12] -0.35% | binding (% of control) [13] 102% | efflux inhibition (fraction of control) [14] 0 | inhibition [15] 1% | differentiation response [16] -4%

COc1ccc(C2CC(c3ccc([N+](=O)[O-])cc3)=NN2C(=O)c2ccccc2)cc1OC (stereo not drawn)
active: inhibition [11] 65.2% | efflux inhibition (fraction of control) [14] 0.59
inactive: percent of DMSO control GFP [1] 97.1% | GFP response vs DMSO [2] 101% | percent response of DMSO control [3] 97% | GFP response vs DMSO [4] 108% | GFP response, % of DMSO [5] 116% | vesicle binding response [6] 211% | inhibition [7] 13.4% | superoxide response (% of plate) [8] 79.1% | aptamer binding inhibition [9] 4% | response [10] 6.46% | response [12] -0.24% | binding (% of control) [13] 92.9% | inhibition [15] 0% | differentiation response [16] -12.9%
64.6%: double positive events [6]

COC(=O)[C@@H](N)CS
inactive: percent of DMSO control GFP [1] 102% | GFP response vs DMSO [2] 102% | percent response of DMSO control [3] 98.2% | GFP response vs DMSO [4] 95.1% | GFP response, % of DMSO [5] 103% | vesicle binding response [6] 61.8% | inhibition [7] -3.18% | superoxide response (% of plate) [8] 101% | aptamer binding inhibition [9] 8% | response [10] 15.2% | inhibition [11] -20.1% | response [12] 0.91% | binding (% of control) [13] 95.6% | efflux inhibition (fraction of control) [14] 0.2 | inhibition [15] 4% | differentiation response [16] -3.4%
60.5%: double positive events [6]

Cn1cc(C2N3CC4(C)CN2CC(C)(C3)C4=O)c2ccccc21 (stereo not drawn)
inactive: percent of DMSO control GFP [1] 102% | GFP response vs DMSO [2] 107% | percent response of DMSO control [3] 98.9% | GFP response vs DMSO [4] 94% | GFP response, % of DMSO [5] 104% | vesicle binding response [6] 485% | inhibition [7] 0.58% | superoxide response (% of plate) [8] 101% | aptamer binding inhibition [9] 2% | response [10] -3.83% | inhibition [11] -3.74% | response [12] -6.53% | binding (% of control) [13] 95.1% | efflux inhibition (fraction of control) [14] -0.01 | inhibition [15] -4% | differentiation response [16] -7.57%
50.6%: double positive events [6]

CCN(CCCCCN(C)C)Cc1cc2ccccc2o1
inactive: percent of DMSO control GFP [1] 101% | GFP response vs DMSO [2] 101% | percent response of DMSO control [3] 94.8% | GFP response vs DMSO [4] 112% | GFP response, % of DMSO [5] 106% | vesicle binding response [6] 206% | inhibition [7] -0.43% | superoxide response (% of plate) [8] 79.9% | aptamer binding inhibition [9] -1% | response [10] -3.86% | inhibition [11] -2.46% | response [12] 0.31% | binding (% of control) [13] 102% | efflux inhibition (fraction of control) [14] -0.06 | inhibition [15] 10% | differentiation response [16] 5.6%
64.4%: double positive events [6]

O=C(CCC(=O)c1cccs1)c1cccs1
60.5%: double positive events [6]
inactive: percent of DMSO control GFP [1] 99.5% | GFP response vs DMSO [2] 96.3% | percent response of DMSO control [3] 107% | GFP response vs DMSO [4] 72.6% | GFP response, % of DMSO [5] 86.5% | vesicle binding response [6] 125% | inhibition [7] -4.52% | superoxide response (% of plate) [8] 108% | aptamer binding inhibition [9] 3% | response [10] -4.9% | inhibition [11] -11.3% | response [12] 1.04% | binding (% of control) [13] 91.5% | efflux inhibition (fraction of control) [14] -0.1 | inhibition [15] 6% | differentiation response [16] -20%

COc1cc(OC)cc(C(C)=O)c1
68.7%: double positive events [6]
inactive: percent of DMSO control GFP [1] 96% | GFP response vs DMSO [2] 91.8% | percent response of DMSO control [3] 95.1% | GFP response vs DMSO [4] 99.5% | GFP response, % of DMSO [5] 104% | vesicle binding response [6] 149% | inhibition [7] 14.2% | superoxide response (% of plate) [8] 94.5% | aptamer binding inhibition [9] 9% | response [10] -14.6% | inhibition [11] -2.85% | response [12] -2.23% | binding (% of control) [13] 81.3% | efflux inhibition (fraction of control) [14] 0 | inhibition [15] 5% | differentiation response [16] -6.96%

CC1CCN(C(=O)Oc2ccccc2)CC1
57.9%: double positive events [6]
inactive: percent of DMSO control GFP [1] 105% | GFP response vs DMSO [2] 111% | percent response of DMSO control [3] 103% | GFP response vs DMSO [4] 102% | GFP response, % of DMSO [5] 107% | vesicle binding response [6] 143% | inhibition [7] 2.93% | superoxide response (% of plate) [8] 111% | aptamer binding inhibition [9] 0% | response [10] 0.66% | inhibition [11] -6.8% | response [12] 0.42% | binding (% of control) [13] 101% | efflux inhibition (fraction of control) [14] 0.045 | inhibition [15] 5% | differentiation response [16] -6.03%

— PubChem BioAssay
